Here are results for 18 compounds from PubChem BioAssay (NCI).

The panel holds about 79,000 compounds, 15% with a hit somewhere; the sample as a whole holds those more often. A number with no mark means an inactive call. Calls of active or inactive are those of the source. No stated cut-off is given here; in the data, active means growth inhibition above about 70%; inactive means the rest.

A short description of assay [1]: NCI Yeast Anticancer Drug Screen. Data for the rad50 strain (AID 155).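 Further: 0% = growth of vehicle-only cultures of the same strain.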 The following applies: S. cerevisiae rad50 strain growth inhibition; at 50.0 µM; stronger effect = higher value. The method, boiled down: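 Yeast carrying a defined DNA repair defect were exposed to test compounds, and growth was compared with vehicle-treated controls to give percent inhibition.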
Assay [2] in a line: NCI Yeast Anticancer Drug Screen. Data for the mec2-1 strain (AID 157). The following applies: S. cerevisiae mec2-1 strain, at 50.0 µM, stronger effect = higher value. The method, boiled down:
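mec2-1 yeast strain, carrying an alteration in DNA damage repair or cell cycle control, was exposed to compounds; growth inhibition was measured relative to vehicle-treated controls.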

Assay [3] can be described thus: NCI Yeast Anticancer Drug Screen. Data for the sgs1 mgt1 strain (AID 161).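 Further: 0% = growth of cultures given vehicle only.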 The following applies: S. cerevisiae sgs1 mgt1 strain, at 50.0 µM, stronger effect = higher value. The procedure, abridged:
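Compounds are added to genetically altered yeast, and growth is compared with cultures given vehicle alone to give percent inhibition.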

The nature of assay [4]: NCI Yeast Anticancer Drug Screen. Data for the cln2 rad14 strain (AID 165).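 Further: 0% = growth equal to vehicle treated cultures.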 As to conditions: S. cerevisiae cln2 rad14 strain, at 50.0 µM, stronger effect = higher value. The procedure, abridged: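 Yeast carrying cln2 and rad14 alterations (cell cycle control and DNA damage repair) were exposed to compounds. Growth inhibition was measured against vehicle-treated controls.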
Assay [5] is described as follows: NCI Yeast Anticancer Drug Screen. Data for the bub3 strain (AID 167). The following applies: S. cerevisiae bub3 mutant strain, at 50.0 µM, stronger effect = higher value. The procedure, abridged: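 Compounds were applied to a genetically altered yeast strain carrying a cell-cycle control defect. Growth inhibition was scored against vehicle-treated controls.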
Assay [6] can be described thus: NCI Yeast Anticancer Drug Screen. Data for the mlh1 rad18 strain (AID 175). The following applies: S. cerevisiae mlh1 rad18 strain growth inhibition; at 50.0 µM; stronger effect = higher value. The method, boiled down: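 Growth inhibition of the yeast strain was measured after compound exposure and expressed relative to vehicle-treated controls. The strain carries defined defects in DNA damage repair.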

On to `O=c1c(O)c(-c2ccccc2)oc2ccccc12.[Zn+2]`, for which the growth inhibition in assay [1] is -6.95%; in assay [2], 7.25%; in assay [3], 20.2%; in assay [4], -41%; in assay [5], 24.9%; in assay [6], 27.6%.

Regarding `CC(Cl)CN(CC(C)Cl)c1ccc(-c2ccccc2)cc1` (stereo not drawn), the growth inhibition in assay [1] was 5.25%; in assay [2], -13.8%; in assay [3], 12.7%; in assay [4] it was 18%; in assay [5], -5%; in assay [6] it was -30.9%.

Turning to `CN1c2ccccc2NP1(=S)c1ccccc1` (stereo not drawn), the growth inhibition in assay [1] was 69.5%; in assay [2], 80% (active); in assay [3], 95.2% (active); in assay [4] it was 40.5%; in assay [5] it was 55.9%; in assay [6], 83.2% (active).

On to `Cc1cccc(N)c1`, for which the growth inhibition is 6.5% in assay [1]; -6.75% in assay [2]; 1.35% in assay [3]; 5.65% in assay [4]; 14.2% in assay [5]; 10.4% in assay [6].

Consider `CC1C2Cc3ccc(O)cc3C1(C)CCN2C` (stereo not drawn), for which the growth inhibition is 37% in assay [1]; 29.6% in assay [2]; 30.6% in assay [3]; 17.6% in assay [4]; 35% in assay [5]; 16.1% in assay [6].

Regarding `COc1cccc(/C=N/[N-]C(=O)c2ccncc2)c1[O-].[Ni+2].[OH3+]`, the growth inhibition is -14.6% in assay [1]; -4.05% in assay [2]; -12.1% in assay [3]; 18.1% in assay [4]; -12.2% in assay [5]; -14.2% in assay [6].

As for `CCN(CC)P1(=O)OP(=O)(N(CC)CC)OP(=O)(N(CC)CC)O1` (stereo not drawn), the growth inhibition in assay [1] is -0.5%; in assay [2] it was 7%; in assay [3] it was 11.8%; in assay [4], 14.3%; in assay [5], -9.7%; in assay [6], -11.6%.

`O=C([O-])CC(=O)[O-].O=C([O-])CC(=O)[O-].[K+].[Pd+2]`: the growth inhibition in assay [1] was 14.2%; in assay [2], 19.1%; in assay [3], 28.2%; in assay [4], 26.6%; in assay [5], 11.5%; in assay [6], 16.2%.

`CC(=O)O`: the growth inhibition in assay [1] is 2.15%; in assay [2], -13%; in assay [3], 7.5%; in assay [4], 4.05%; in assay [5], 1.45%; in assay [6], 0.55%.

Regarding `C[C@@H]1C[C@@]2(O[C@@H]2C)C(=O)O[C@@H]2CCN3CC=C(COC(=O)[C@]1(C)O)[C@H]23`, the growth inhibition was -4.5% in assay [1]; -16.2% in assay [2]; -7.95% in assay [3]; 13.3% in assay [4]; -4.9% in assay [5]; -75% in assay [6].

As to `c1ccc(-c2ccc[n+](CCC[n+]3cccc(-c4ccccn4)c3)c2)nc1`, the growth inhibition in assay [1] is 2.9%; in assay [2] it was 2.45%; in assay [3], -15.2%; in assay [4], -8.45%; in assay [5], -5.75%; in assay [6] it was 6.25%.

On to `NC1(O)C(=O)NC(=O)NC1=O`, for which the growth inhibition in assay [1] is -21.4%; in assay [2], -30%; in assay [3], -18.9%; in assay [4] it was -28.1%; in assay [5], -4.05%; in assay [6], 5.85%.

Regarding `CC([NH-])C[NH-].[NH2-].[NH2-].[Pt+4]` (stereo not drawn), the growth inhibition in assay [1] is 17.1%; in assay [2], -5.65%; in assay [3], -10.3%; in assay [4] it was -6.25%; in assay [5], 5.8%; in assay [6] it was -12.3%.

Take `O=C([O-])Cc1ccccc1.O=[N+]([O-])O.[Co+3].[NH2-].[NH2-].[NH2-].[NH2-].[NH2-]`: the growth inhibition in assay [1] was 13.1%; in assay [2], 12.5%; in assay [3] it was 21.3%; in assay [4] it was 11.9%; in assay [5], 14.8%; in assay [6] it was -5.9%.

Consider `NC(CCCCCP(=O)(O)O)C(=O)O` (stereo not drawn), for which the growth inhibition in assay [1] is -38.8%; in assay [2] it was -29.8%; in assay [3] it was -63.3%; in assay [4], -12.3%; in assay [5], -17.4%; in assay [6], -37.5%.

Regarding `CC[N+](C)(CC)CCC(C(=O)NC)(c1ccccc1)c1ccccc1`, the growth inhibition was -2.45% in assay [1]; -1.35% in assay [2]; -22.8% in assay [3]; -34.6% in assay [4]; 0.05% in assay [5]; -19.1% in assay [6].

As for `CCS(=O)(=O)CCN1C(=O)CN=C(c2ccccc2F)c2cc(Cl)ccc21`, the growth inhibition is 27.6% in assay [1]; 6% in assay [2]; 20.8% in assay [3]; 12.4% in assay [4]; -0.7% in assay [5]; 16.4% in assay [6].

Take `O=C(O)c1ccc([As](=O)(O)O)cc1[N+](=O)[O-]`: the growth inhibition was -3.85% in assay [1]; -23.1% in assay [2]; -0.65% in assay [3]; 1.7% in assay [4]; -3.6% in assay [5]; 7.4% in assay [6].
